Screening results (PubChem)
Most compounds without a hit are left out; they make up all but 3.2% or so of the library.
A549 viability: counter-screen for Nrf2 inhibitors: cytotoxicity in A549 cells. A549 ARE-Fluc cells, CellTiter-Fluor viability, 18-24 h. Potency, µM (highest dose often 46 µM), for inactives: top-dose activity change, negative = cytotoxicity, most hits filed as inhibitors. 0.16% of 390,000 active. AID 504648; also: potency is read from the fitted curve at half-maximal effect; % is scaled to controls: 0 for no effect and ±100 for the full control effect
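Cytotoxicity counterscreen: CellTiter-Fluor fluorescence was measured in A549 ARE_Fluc cells after 18-24 h of compound exposure in a concentration series. The subsequent BugLite luminescent read reports ARE-luciferase activity.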
BRCA1 expr act: BRCA1 expression activation; MCF7-BRCA1-FFLuc reporter, luminescence, 48 h; response scale: scaled: vehicle 0%, 10 µM genistein 100%; 1.1% of 380,000 active; Potency, µM (series often up to 46.1 µM), for inactives: at the top dose activation, most hits filed as activators; also: potency is read from the fitted curve at half-maximal effect; nearly all actives have a fitted effect of over 80% in size
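Quantitative HTS in MCF7 cells stably reporting BRCA1 expression via firefly luciferase. Compound treatment lasts 48 h at 37 °C in phenol-red free MEM. Activation is expressed relative to genistein at 10 microM and DMSO.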
IL2 activator: IL-2 activation. IL-2 activation reporter assay, cell-based qHTS; stimulated with anti-CD3/CD4/CD28 beads; in transgenic mouse T cells. activation, % (series mostly up to about 46 µM). 0.065% of 360,000 active. AID 652025; in the data active = activation above about 50%; inconclusive = mostly about 30% to 49%; also: 0% is about no effect
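Using fluorescent plate cytometry, EGFP and DsRed are detected in transgenic mouse T cells stimulated 18 h at 37 degrees C with antibody-coated beads after 60 min compound pretreatment.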
Nrf2 activator: activators of Nrf2 (ARE) signaling; AREc32 ARE-luciferase reporter (MCF7-derived line), luminescence, 24 h; 0.31% of 410,000 active; AID 624171; Potency, µM (top dose mostly 46.1 µM), without a hit: top-dose activation, actives largely listed as activators; also: potency is read from the fitted curve at half-maximal effect; % of control where 0% means no effect; nearly all actives have a fitted effect of over 65% in size
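Quantitative high-throughput format: AREc32 reporter cells, 1000 per well, received compound by pin transfer and were incubated 24 hr at 37 deg C, 5% CO2, before Steady-Glo luminescence detection.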
p53 reactivator: mutant p53 re-activation in reporter cells. Potency, µM (titrated, usually from 92.2 µM), for the others: top-dose activity change, positive = activation, hits mostly activators. H1299 p53-A138V BP100-luciferase reporter, luminescence, 24 h. 0.063% of 320,000 active. AID 504706; also: potency is read from the fitted curve at half-maximal effect; % of control where 0% means no effect; nearly all actives have a fitted effect of over 45% in size
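p53-null H1299 cells stably carrying temperature-sensitive p53-A138V and a BP100-luciferase reporter were pinned with compounds (4-point, 1:5 series) and held 24 hrs at 37 deg C. Luminescence was read 10 min after detection reagent.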
Nrf2 inh: inhibitors of Nrf2 signaling; Potency, µM (doses to about 46 µM), for the others: at the top dose activity change, negative = inhibition, hits mostly inhibitors; 2.1% of 360,000 active; AID 504444; A549 ARE-Fluc reporter, luciferase luminescence, 18-24 h; also: potency is read from the fitted curve at half-maximal effect; % is scaled to controls: 0 for no effect and ±100 for the full control effect; nearly all actives have a fitted effect of over 60% in size
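Nrf2 function is reported as luminescence of an ARE-controlled luciferase in A549 cells. Compounds were tested at several concentrations, and a CellTiter-Fluor read on the same wells flagged cytotoxicity.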
Starred values were filed as active, the others as inactive; ? = inconclusive; nt = not tested or not shown; ! = not confirmed by another sample; [ ] = remark or other dose. Unless noted, calls follow the shape of the dose curve; as a rule, active = well fitted curve in the direction sought with a large enough effect; inconclusive = small, poorly fitted or top-dose-only effect, or another doubt; inactive = no such curve, though single readings can be large; an effect the other way counts as inactive or inconclusive.

SMILES | A549 viability | BRCA1 expr act | IL2 activator | Nrf2 activator | p53 reactivator | Nrf2 inh
Cc1ccc(N2CCN(C(=O)c3cn(CC4CCCCC4)nn3)C(C)C2)cc1 (stereo unspecified) | 5% | 2.5µM* | -5 | 0% | nt | 14%
CN(C)P(=O)(C(Cl)=C(N1CCCCC1)N1CCCCC1)N(C)C | -3% | 4% | -1 | 19% | 32µM* | ?
CN1CC[C@@]2(C)c3cc(O)ccc3N(C)C12 (stereo partly specified) | nt | -16% | nt | nt | nt | nt
COC(=O)C1=C(c2ccc(C(C)=O)cc2)C[C@@H]2CC[C@H]1N2C(=O)N1CCC(O)(c2ccc(Cl)cc2)CC1 | -16% | -43% | -1 | 6% | 4% | 23µM*
CCn1nc(/C=C/c2ccccc2)nc2c(=O)n(C)c(=O)nc1-2 | 5.8µM* | -92% | -1 | -3% | 3% | ?
Cc1ccc(S(=O)(=O)N(C)C[C@H]2Oc3c(NC(=O)Nc4cccc5ccccc45)cccc3C(=O)N([C@@H](C)CO)C[C@@H]2C)cc1 | -13% | -69% | 0 | 8% | -7% | ?
CC12CC[C@H]3[C@@H](CCC4(O)C[C@H](O)CCC34/C=N/NC(=O)c3ccccc3O)C1(O)CCC2C1=CC(=O)OC1 (stereo partly specified) | -1% | -53% | 2 | 1% | 10% | ?
CCCOP(=O)(O)c1c([N+](=O)[O-])cc(C(F)(F)F)cc1[N+](=O)[O-] (tested in a mixture with another compound) | -1% | 10µM* | 0 | 1% | 14% | 6%
Cc1ccccc1NC(=NCCCN1CC1)Nc1ccccc1C | 13µM* | -70% | -4 | 0% | nt | -19%
CCOc1ccc(-c2cc(C)[n+](CCO)c(-c3ccc(OCC)cc3)c2)cc1 | -7% | -50% | -1 | 0% | 4% | 12µM*
O=C(Nc1ccc2nc3n(c(=O)c2c1)CCCCC3)c1cccc(C(F)(F)F)c1 | -17% | nt | nt | 5% | nt | 12µM*
CCN(CC)P(=O)(Nc1ccc([N+](=O)[O-])cc1)c1c(C)nn(CCC#N)c1NC(=O)c1ccc(Cl)cc1Cl (stereo unspecified) | -8% | -29% | 2 | 2% | -4% | ?
Nc1c(C(=O)Nc2ccc(Cl)cc2)sc2nc3c(cc12)N1CCC3CC1 | -5% | 24% | nt | 1% | nt | ?
O=c1c2cc(N3CCOCC3)ccc2[nH]c(=S)n1Cc1ccc(Cl)cc1 | -12% | 11µM* | 1 | 6% | 17% | -4%
CC(C)[C@H]1C(=O)O[C@H](C(C)C)C(=O)N(C)[C@@H](C(C)C)C(=O)O[C@H](C(C)C)C(=O)N(C)[C@@H](C(C)C)C(=O)O[C@H](C(C)C)C(=O)N1C | ? | -37% | -1 | 4% | 6% | 3.7µM*
O=C1CN=C(c2ccccc2Cl)c2cc(Cl)ccc2N1Cc1cccc(Cl)c1 | ? | nt | nt | 0% | nt | nt
Cc1cc(C)c2c(ccc3cccc[n+]32)c1 | ? | -40% | -4 | -1% | nt | 1.3µM*
COc1ccccc1C(=O)Nc1ccc2nc(SCC(=O)N3CCCc4ccccc43)sc2c1 | -6% | nt | nt | 4% | nt | 18µM*
Cc1c(N=Cc2c(O)n(CCc3ccccc3)c(=O)[nH]c2=O)c(=O)n(-c2ccccc2)n1C | ? | -7% | 0 | 0% | -2% | 2%
Nc1ccc2c3c(cccc13)CC2 | -20% | -87% | 83* | 1% | 16% | -11%
CCCOP(=O)(OCCC)c1nc(-c2ccccc2)oc1NCc1ccccc1 | ? | -78% | -4 | 7% | -5% | 18µM*
Cc1cccc(C(=O)Nc2nnc(SCC(=O)NCc3ccco3)s2)c1 | 2% | 59% | 4 | 3.2µM* | nt | 9%
Cc1cc(C)n(-c2ccc(NN=C(C#N)C#N)cc2)n1 | -10% | -16% | -1 | 3% | 14% | ?
COc1ccccc1OCCCn1cc(C(C)=O)c2ccccc21 | 0% | -45% | -2 | 3% | -3% | ?
Cn1c(=O)c(Oc2ccc(F)cc2)c(O)c2ccccc21 | -11% | -17% | -5 | 2% | -11% | ?
SMILES | A549 viability | BRCA1 expr act | IL2 activator | Nrf2 activator | p53 reactivator | Nrf2 inh
C[N+](C)(C)CC1CCCC(C[N+](C)(C)C)C1=O (stereo unspecified) | -4% | -85% | -1 | 11µM* | nt | 0%
CS(=O)(=O)NNC(=O)Cn1nnc(-c2ccc(OCc3ccccc3Cl)cc2)n1 | 3% | 11µM* | 1 | 2% | nt | 4%
Cc1ccc(NC(=O)COC(=O)/C=C/c2ccco2)cc1S(=O)(=O)N(C)C | 0% | -8% | 0 | ? | -1% | 9%
Cc1c(N=Cc2c(O)n(C3CCCCC3)c(=O)[nH]c2=O)c(=O)n(-c2ccccc2)n1C | -3% | -8% | 62* | 3% | -2% | -16%
CC(C)(C)c1nc(N2CCN(C(=O)c3ccco3)CC2)c2nnn(Cc3ccccc3Cl)c2n1 | 2% | -83% | -1 | 1% | 10% | 18µM*
CC(=O)Nc1ccc(S(=O)(=O)N2CCSC2c2ccc(C)cc2)cc1 (stereo unspecified) | -20% | -27% | 1 | 0% | -3% | ?
Cc1cc(C(=O)CS(=O)(=O)c2ccc(F)cc2)cc(C)c1OC(=O)N(C)C | -1% | 4µM* | 1 | 2% | 9% | ?
S=C(S)N1CCCC1 | -7% | -1% | -1 | 0% | -4% | 5.8µM*
COc1ccc(-c2nc(CN3C(=O)CN=C(c4ccccc4)c4ccccc43)c(C)o2)cc1OC | -1% | nt | nt | 5% | nt | -16%
O=[N+]([O-])c1ccc2c(c1)Cc1cc(O)ccc1-2 | -3% | 26% | -3 | 4% | nt | 6%
COc1ccc(C2C=C(c3ccccc3)Nc3nc(NC(=O)/C=C/c4ccccc4Cl)nn32)cc1 (stereo unspecified) | 6% | nt | nt | ? | nt | 4%
CC(C)(C)c1cc([N+](=O)[O-])cc(C(C)(C)C)c1O | ? | -43% | -5 | 0% | -5% | 18µM*
CCN(CC)C(=O)Oc1ccc2cc(Br)ccc2c1 | 2% | ? | 13 | 2% | 21% | 0%
CN(C)c1ccc([N+](=O)[O-])c([N+](=O)[O-])c1 | ? | -23% | 0 | 11µM* | nt | -20%
Cc1cccc(Cn2c(SCc3ccc(C(=O)NC4CCCCC4)cc3)nc3cccnc32)c1 | -23% | nt | nt | 0% | nt | ?
Cc1ccc2c(c1)C(c1ccccc1)=NCC(=O)N2C | -3% | 7% | 0 | 3% | nt | 9.2µM*
Cc1cc(C)nc(SCC(=O)NC2=NN=C(c3ccc(Br)cc3)CS2)n1 | ? | -74% | -5 | 13% | -7% | nt
O=C(Nc1cccc(C(F)(F)F)c1)C1CCCN1S(=O)(=O)c1cccc2nsnc12 (stereo unspecified) | -10% | nt | nt | 4% | nt | ?
Cc1ccc(C)c(S(=O)(=O)c2nnn3c2nc(N2CCCC2)c2sccc23)c1 | 3% | nt | nt | 0% | nt | ?
